Assay outcomes as filed in PubChem.
L3MBTL1 block – inhibitors of human L3MBTL1. Q9Y468. AlphaScreen L3MBTL1–H3K9me1 peptide binding. Potency, µM (top dose mostly 57.1 µM), actives largely listed as inhibitors. hit rate 0.66% among 230,000; further: nearly all actives have a fitted effect of over 60% in size
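Displacement of a biotinylated histone H3(1-15) peptide monomethylated at Lys9 (75 nM) from L3MBTL1 (50 nM) was measured by AlphaScreen after a 30 min room-temperature compound incubation; cefsulodin titration served as intraplate control.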
HP1b binding inh – inhibitors of HP1-beta chromodomain binding to methylated histone tails; Potency, µM (highest dose often 114 µM), hits mostly inhibitors; AlphaScreen HP1-beta / biotin-H3K9me3 peptide binding; P83916; AID 540317; hit rate 0.56% among 390,000; further: nearly all actives have a fitted effect of over 70% in size
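HP1-beta protein (50 nM final) preincubated 30 min at room temperature with biotinylated H3(1-18)K9me3 peptide (50 nM) in PBS pH 7.4, 0.01% Tween-20, then compound added for 30 min. AlphaScreen streptavidin donor/nickel chelate acceptor beads (10 ug/mL final), 30 min dark, luminescence read.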
JMJD2A Tudor inh – blocks the human JMJD2A Tudor domain | O75164 | AlphaScreen JMJD2A-Tudor / H3K4me3 peptide binding | Potency, µM (doses to about 114 µM), usual class: inhibitors | hit rate 4.4% among 390,000; further: nearly all actives have a fitted effect of over 50% in size
Target sequence (O75164 whole entry, looked up, the tested form may be a part): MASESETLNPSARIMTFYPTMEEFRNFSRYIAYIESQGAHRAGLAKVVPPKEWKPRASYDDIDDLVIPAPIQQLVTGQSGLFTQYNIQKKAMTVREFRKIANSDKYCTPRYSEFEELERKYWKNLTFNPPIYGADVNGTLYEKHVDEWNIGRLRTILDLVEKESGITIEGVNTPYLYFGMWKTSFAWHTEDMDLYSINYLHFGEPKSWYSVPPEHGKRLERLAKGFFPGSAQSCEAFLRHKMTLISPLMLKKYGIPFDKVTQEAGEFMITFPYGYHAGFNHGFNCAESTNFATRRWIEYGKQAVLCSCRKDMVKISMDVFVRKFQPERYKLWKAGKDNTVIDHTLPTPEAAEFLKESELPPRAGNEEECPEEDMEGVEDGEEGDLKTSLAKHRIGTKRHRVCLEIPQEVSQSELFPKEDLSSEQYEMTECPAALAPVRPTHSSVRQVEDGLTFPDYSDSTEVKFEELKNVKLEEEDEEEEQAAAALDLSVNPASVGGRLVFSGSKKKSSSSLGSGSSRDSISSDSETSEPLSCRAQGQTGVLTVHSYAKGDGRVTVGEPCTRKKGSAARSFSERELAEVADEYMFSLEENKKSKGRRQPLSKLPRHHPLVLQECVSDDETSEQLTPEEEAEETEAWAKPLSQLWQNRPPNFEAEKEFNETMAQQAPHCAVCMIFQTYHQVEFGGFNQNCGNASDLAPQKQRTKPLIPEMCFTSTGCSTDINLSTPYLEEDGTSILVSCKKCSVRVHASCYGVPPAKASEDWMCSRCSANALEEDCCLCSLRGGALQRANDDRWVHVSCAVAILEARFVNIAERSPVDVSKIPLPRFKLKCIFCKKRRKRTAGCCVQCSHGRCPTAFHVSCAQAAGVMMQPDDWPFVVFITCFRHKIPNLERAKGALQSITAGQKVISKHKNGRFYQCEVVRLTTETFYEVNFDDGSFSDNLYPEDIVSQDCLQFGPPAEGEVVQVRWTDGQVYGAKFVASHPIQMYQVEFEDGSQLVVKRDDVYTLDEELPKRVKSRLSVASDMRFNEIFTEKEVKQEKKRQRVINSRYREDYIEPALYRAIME
Sfp PPTase inh – blocks B. subtilis Sfp PPTase activity | hit rate 3.5% among 310,000 | Biochemical Sfp PPTase activity, qHTS | AID 1490 | Q9F4F7 | Potency, µM, actives largely listed as inhibitors;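 further: the enzyme is Sfp with the accession as filed and its product quenches rhodamine fluorescence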
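Buffer: 50 mM Hepes-Na pH 7.6, 10 mM MgCl2, 0.01% Nonidet P-40, 0.01% BSA. Enzyme 15 nM, pre-exposed to compound 15 min; substrates then added and fluorescence change tracked over 30 min.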
G9a inh – blocks human histone lysine methyltransferase G9a; Q96KQ7; G9a H3K9 monomethylation, AlphaScreen, 2 h; Potency, µM (doses to about 102 µM), most hits filed as inhibitors; hit rate 8.8% among 350,000; AID 504332; further: nearly all actives have a fitted effect of over 75% in size
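Quantitative HTS format: methyltransferase activity on a biotin-tagged H3K9 peptide is measured by AlphaScreen, using a rabbit anti-monomethyl-H3K9 antibody with streptavidin donor and anti-IgG acceptor beads. Final levels are 20 nM enzyme, 500 nM peptide, 20 uM SAM; 2 h RT.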
BAZ2B inh – inhibitors of human BAZ2B bromodomain; Q9UIF8; AlphaScreen BAZ2B-H3K14Ac peptide displacement; Potency, µM (titrated, usually from 114 µM), usual class: inhibitors; hit rate 4.4% among 360,000; AID 504333; further: nearly all actives have a fitted effect of over 60% in size
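Inhibition is scored as reduced AlphaScreen emission. The BAZ2B/b-H3(5-23)K14Ac complex (50 nM each) in PBS pH 7.4, 0.01% Tween-20 meets compound (up to 110 uM) for 30 min at RT before bead addition.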
Large screens that a line does not name were inactive. In the library only some 12% were active in any assay of this set; here they are far more common. The call rests on the fitted dose curve; in most records, active means well fitted curve in the direction sought with a large enough effect; inconclusive means small, poorly fitted or top-dose-only effect, or another doubt; inactive means no such curve, though single readings can be large; an effect the other way counts as inactive or inconclusive.

O=C(N=Nc1c(O)n(Cc2ccccc2)c2ccccc12)c1ccc(O)cc1	none
Cc1ccc(-c2nnn(CC(=O)N(c3ccccc3)C(C(=O)NC3CCCC3)c3ccncc3)n2)o1 (stereo unspecified)	none (no result: L3MBTL1 block)
CN1CCN(c2ncc3nc(-c4cccc(C#N)c4)c(=O)n(CCC#N)c3n2)CC1	none (no result: L3MBTL1 block, HP1b binding inh, JMJD2A Tudor inh, BAZ2B inh)
C/C(=N/Nc1ccc(C)cc1)C1(C)N(O)C(C)(C)C(c2ccco2)=[N+]1[O-] (stereo unspecified)	G9a inh 7.1µM, BAZ2B inh inconclusive (no result: L3MBTL1 block)
CN(C)c1ccc(N=Cc2cccn2C)cc1	JMJD2A Tudor inh 50µM, G9a inh 8.9µM, BAZ2B inh 20µM (no result: L3MBTL1 block)
CC(=O)c1ccc(OCC(=O)OCC(=O)NCc2ccco2)cc1	none (no result: Sfp PPTase inh)
CCCCOP(=O)(c1ccc(N(C)C)cc1)C(O)c1ccc(N(C)C)cc1 (stereo unspecified)	JMJD2A Tudor inh 5µM, G9a inh 2.2µM, BAZ2B inh inconclusive (no result: L3MBTL1 block)
Cc1ccc(C)c(Cn2c3ccccc3c3cnn(CC(=O)NCc4ccccc4)c(=O)c32)c1	none (no result: L3MBTL1 block, Sfp PPTase inh)
O=C(O)CCCNc1n[nH]c(=O)[nH]c1=O	G9a inh 14µM, BAZ2B inh inconclusive
COc1ccc(C(=O)NCC(c2cccnc2)N2CCc3ccccc32)cc1OC (stereo unspecified)	none (no result: L3MBTL1 block, Sfp PPTase inh)
COC(=O)C1=C(C)N(Cc2ccccc2)C(=NCC2CC2)N[C@H]1c1ccc(Br)cc1	Sfp PPTase inh 56µM, BAZ2B inh inconclusive (no result: L3MBTL1 block, HP1b binding inh, JMJD2A Tudor inh, G9a inh)
CCn1c(C)c2c([n+]1CC)CC(C)(C)CC2=O	JMJD2A Tudor inh 32µM, G9a inh 16µM (no result: L3MBTL1 block)
Cn1ccnc1SCC(=O)c1cc2ccccc2o1	JMJD2A Tudor inh inconclusive, G9a inh 40µM, BAZ2B inh inconclusive
COc1cccc(NC(=S)N(CCCN2CCCC2)Cc2cccn2Cc2ccc(Cl)cc2)c1	HP1b binding inh inconclusive, JMJD2A Tudor inh 44.7µM, G9a inh 39.8µM (no result: L3MBTL1 block)
O=C(NN=C1c2ccccc2-c2ccccc21)c1ccccc1Br	Sfp PPTase inh inconclusive
COc1cccc(N2CCN(S(=O)(=O)c3cccc4nsnc34)CC2)c1	G9a inh 56.2µM (no result: L3MBTL1 block)
CSc1nc(N)nc2c1ncn2CC(=O)Nc1ccc(C)c(C)c1	none (no result: Sfp PPTase inh, G9a inh, BAZ2B inh)
Cc1cn2c(=O)cc(COC(=O)c3cccc(NC(=O)c4ccccc4C)c3)nc2s1	none (no result: L3MBTL1 block, Sfp PPTase inh)
CCc1ccccc1NC(=S)N1CCN(c2ccccn2)CC1	none
NC(=O)CC[C@@H]1NC(=O)[C@H](CO)NC(=O)c2cc([N+](=O)[O-])cc(I)c2NCCC[C@@H](C(N)=O)NC(=O)[C@H](Cc2ccc(O)cc2)NC1=O	G9a inh 50µM, BAZ2B inh inconclusive
Nc1c(Cl)cc2c(c1Oc1ccccc1)C(=O)c1ccccc1C2=O	G9a inh 10µM, BAZ2B inh inconclusive (no result: L3MBTL1 block)
Oc1ccc(C=Nc2ccc(N3CCOCC3)cc2)c(O)c1	HP1b binding inh inconclusive, JMJD2A Tudor inh 22µM, G9a inh 1.6µM, BAZ2B inh inconclusive (no result: L3MBTL1 block)
O=C(CSc1nc2ccccc2[nH]1)NC1CCCC1	L3MBTL1 block inconclusive, G9a inh 50µM, BAZ2B inh 79µM
COc1ccc(N(C(C)C(=O)NCc2ccco2)S(C)(=O)=O)cc1 (stereo unspecified)	G9a inh 50µM
O=C(COc1ccc(Br)cc1)NNC(=S)NC(=O)c1ccccc1[N+](=O)[O-]	G9a inh inconclusive
COc1ccc(CCC2(C)NC(=O)N(C(C)C(=O)N3c4ccccc4CC3C)C2=O)cc1 (stereo unspecified)	none (no result: Sfp PPTase inh)
CC(=O)c1ccc2c3c(cccc13)C(=O)N(c1c(C)nn(C)c1C)C2=O	G9a inh 10µM
Nc1nc(SCC(=O)N2CCN(c3ccc(F)cc3)CC2)n[nH]1	none (no result: Sfp PPTase inh)
COC(=O)[C@H]1Cc2c([nH]c3ccccc23)[C@H](c2ccccc2)N1	none (no result: L3MBTL1 block)
CCC(C)(C)NC(=O)CN(Cc1ccc(OC)cc1)C(=O)CCC(=O)Nc1nccs1	HP1b binding inh inconclusive (no result: L3MBTL1 block)
COc1cccc(CN2CCNC(=O)C2CC(=O)NCC2CCOCC2)c1 (stereo unspecified)	G9a inh 50µM (no result: L3MBTL1 block)
COc1ccc(NCC(=O)N/N=C/c2ccc3c(c2)OCCO3)cc1	JMJD2A Tudor inh inconclusive, G9a inh inconclusive, BAZ2B inh inconclusive
CCCCOc1ccccc1C1CC(=O)Nc2ccc3ccccc3c21 (stereo unspecified)	BAZ2B inh inconclusive (no result: L3MBTL1 block, Sfp PPTase inh)
CC(NC(=O)CCCCCN1C(=O)c2ccccc2C1=O)c1ccc2c(c1)CCCC2 (stereo unspecified)	G9a inh 8.9µM
Cc1ccc(-n2c(C)cc(C(=S)N3CCOCC3)c2C)cc1C	HP1b binding inh inconclusive, JMJD2A Tudor inh 45µM, BAZ2B inh 50µM (no result: G9a inh)
